Bioassay records from PubChem BioAssay.
CF NFkB inh – blocks PAF-induced NF-kB reporter in cystic fibrosis cells; KKLEB NF-kB-GFP reporter, GFP fluorescence overnight; inhibition, % at 5 µM; 360,000 compounds, 0.86% hits; AID 588850;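 active = at least 50% inhibition at 5 µM, scaled per plate between neutral and stimulator controls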;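 note: PAF is a Pseudomonas aeruginosa culture filtrate used as stimulus; plate controls were PAF-stimulated DMSO wells for no effect and unstimulated DMSO wells for full effect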
C8 TRAIL sens – sensitizes caspase-8 expressing cells to TRAIL; inhibition (viability loss, TRAIL sensitization), % at 10 µM; 360,000 compounds, 1% hits; NB7+C8 cells + TRAIL, ATPlite viability luminescence;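 active = compounds causing at least 50% loss of cell viability in the single-dose screen, relative to plate controls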
Peg3 promoter – reduces Peg3 promoter-driven luciferase expression in HeLa | HeLa PEG-Prom luciferase reporter, luminescence, overnight | inhibition, % at 20 µM | 360,000 compounds, 1.7% hits;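 active = inhibition of at least 50% at 20 µM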
KKLEB cytotox – reduces viability of KKLEB cystic fibrosis airway cells | 360,000 compounds, 0.36% hits | activity change (cytotoxicity), % at 5 µM | KKLEB CF airway cells viability, ATPlite luminescence, overnight; hits give low values; cells stimulated with P. aeruginosa culture filtrate | AID 602141;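 active = corrected activity change at or below -50% at 5 µM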
PPC-1+TRAIL kill – compounds killing PPC-1 cancer cells with TRAIL present (potentiator screen, no TRAIL-free arm). PPC-1 cells + TRAIL, ATPLite viability luminescence. AID 1443. 220,000 compounds, 0.41% hits. cell killing (% activity), % at 4 µM or 5 µM;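 active = cell killing above 50% in the first pass at 4 µM, then a duplicate retest at 5 µM averaging 50% or more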;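 note: plate controls were cells with TRAIL plus DMSO for no effect and medium-only wells lacking cells for full effect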
HIF-2a block – inhibitors of HIF-2a; inhibition, % at 18.8 µM; 786-0 RCC cells HIF-2a reporter, luciferase luminescence, overnight; 360,000 compounds, 0.72% hits;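 active = inhibition of the luminescence signal of 40% or more relative to plate controls, in a single-dose primary screen at 18.75 µM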
Active calls of the source: *; · = no result given. Rows were chosen to be rich in hits. Some 3.1% of all compounds tested hit in one or more screens of this group.

SMILES	CF NFkB inh	C8 TRAIL sens	Peg3 promoter	KKLEB cytotox	PPC-1+TRAIL kill	HIF-2a block
CCCCCc1cc(=O)oc2c(C(CCN(CC)CC)c3ccc(N(C)C)cc3)c(OC)cc(OC)c12 (stereo not drawn)	26.4	25.8	99.6*	-36.5	7.7	4.0
CN(C)CCCN(C(=O)c1ccco1)c1nc2ccc(Br)cc2s1	-8.7	18.6	50.8*	-13.5	1.9	-63.5
CNc1ncnc2c1ncn2[C@H]1CN(Cc2ccc(F)cc2)C[C@@H](CO)O1	-8.7	-14.1	9.8	0.8	·	6.8
CCN(CC)C(=O)[C@H]1C[C@H](CC(=O)NCc2cccc(C(F)(F)F)c2)C(=O)N2CCc3c([nH]c4cc(-c5ccco5)ccc34)[C@]12C	36.4	0.6	85.4*	4.8	·	-27.0
CCOc1cc(/C=N/NC(=O)c2ccc(=O)n(C)c2)ccc1O	7.8	-1.2	1.6	15.3	9.2	6.1
CCOC(=O)c1cc2c(=Cc3ccc(N(C)C)cc3)c3ccccc3n2[n+]1C	-20.8	53.3*	46.9	-8.2	·	-52.2
C[C@H]1COC2=C1C(=O)C(=O)c1c2ccc2c1CCCC2(C)C	56.6*	8.2	47.5	-2.9	-2.4	-49.9
CCOC(=O)C(Cc1c[nH]c2ccc([N+](=O)[O-])cc12)(NC(C)=O)C(=O)OCC	-0.9	-4.9	3.4	-0.9	·	5.8
N#Cc1c(NCCN)nc(-c2ccccc2)c2c1CCCC2	21.2	-15.4	66.5*	-7.3	28.3	24.4
O=C1CC(c2cccc(O)c2)Oc2ccccc21 (stereo not drawn)	0.4	-7.8	-129.1	0.2	·	-83.8
C[C@@H](NC(=O)Cn1cnc2c(OCc3ccccc3)ncnc21)c1cccc2ccccc12	-5.1	7.9	-14.5	-18.2	·	-5.9
c1ccc(CN2CCC(Nc3nc(-c4cccs4)nc4ccccc34)CC2)cc1	4.7	-2.6	74.8*	-18.1	1.6	22.1
COc1ccc(-n2nc3c(N4CCC(C(=O)NCCc5ccccc5C)CC4)nnc(C)c3c2C)cc1	-2.8	12.3	103.0*	0.4	·	0.1
Cc1cc(SCC(=O)N/N=C/c2ccc(O)cc2O)nc2ccccc12	1.3	19.4	53.9*	-0.6	·	13.6
COc1ccc(N2C(=O)N3[C@H](c4ccc(Br)cc4)[C@@H]4C(=O)N(C(C)(C)C)C(=O)[C@@H]4[C@]3(Cc3ccccc3)C2=O)cc1	0.3	-2.1	-1.0	-4.8	·	9.0
O=C(Nc1ccc2ccccc2c1)c1ccc(Cl)cc1	-9.4	57.5*	-267.3	-13.3	·	-134.9
O=C(/C=C/Nc1ccc(F)cc1Br)c1ccccc1	3.6	95.2*	39.1	-71.5*	84.8*	52.1*
O=C(c1ccc(-c2ccc([N+](=O)[O-])cc2)o1)N1CCCCCCC1	29.9	6.2	105.4*	-6.5	·	8.0
CCOC(=O)c1ccccc1N/C=C/C(=O)c1ccccc1	-4.0	13.5	-75.9	1.3	·	-116.1
CC(=O)Nc1ccc(S(=O)(=O)Nc2ccccc2N2CCOCC2)cc1	4.2	7.3	10.4	-7.7	·	10.0
C=CCc1cccc2cc(C(=O)Nc3ccc(CC(=O)O)cc3)c(=O)oc12	5.6	15.4	-40.3	-6.1	-1.1	64.5*
CCCc1ccc(-c2ccc(F)c(N)c2)nc1	3.5	69.2*	23.9	-16.2	38.3	-14.4
CC(=O)OCC(=O)[C@@]12OC3(CCCC3)O[C@@H]1C[C@H]1[C@@H]3CCC4=CC(=O)C=C[C@]4(C)[C@@]3(F)[C@@H](O)C[C@@]12C	82.4*	-15.0	-4.0	14.2	6.9	25.8
Clc1ccccc1-c1cc2nc(NCc3ccco3)ccn2n1	-19.8	-9.3	-261.9	8.2	·	-414.9
CC(C)(C)CN1CCC(Oc2cccc(C(=O)N3CCNC(=O)C3(C)C)c2)CC1	4.5	-6.5	-7.8	-12.7	·	-8.2
SMILES	CF NFkB inh	C8 TRAIL sens	Peg3 promoter	KKLEB cytotox	PPC-1+TRAIL kill	HIF-2a block
CCc1ccc(-c2cc3c(=O)n(CC(=O)NCCCN4CCN(C)CC4)ncn3n2)cc1	13.8	59.5*	-149.3	-23.5	·	-91.7
CCCCC(=O)N(C)c1c(C)nc2ccc(C(=O)N(C)CCN(C)C)cn12	-21.3	-4.9	-8.0	7.0	·	-3.3
Cc1nnc(SCC(=O)NC2CCCC(C)C2C)n1N (stereo not drawn)	-14.7	6.9	6.3	4.4	·	13.1
O=C(CNc1ccc(F)cc1)N/N=C/c1c(O)ccc2ccccc12	14.6	6.3	51.2*	1.6	·	-8.7
CC(C)(C)S(=O)N1Cc2cc(=O)n(Cc3ccccc3)c(CCO)c2[C@H]1CCO (stereo partly drawn)	-7.2	-7.3	-3.4	15.0	·	-2.0
COc1ccc(Br)cc1C1NC(=O)NC(C)=C1C(=O)N(C)C (stereo not drawn)	0.6	3.2	0.1	-53.3*	-9.1	9.9
NC1=NC[C@H](c2ccccc2)N1CCc1cc(C(F)(F)F)cc(C(F)(F)F)c1	-4.1	43.9	97.8*	-0.5	5.0	9.4
Cc1nn(-c2ccc(F)cc2)c2sc(C(=O)OCC(=O)N3CCC(C)CC3)cc12	-23.3	-10.0	22.0	-3.0	0.2	13.4
O=C1c2cccc3cccc(c23)C(=O)N1CC1CCN(CC(O)COc2ccc3ccccc3c2)CC1 (stereo not drawn)	20.4	25.7	100.5*	-14.9	·	-4.7
O=C(CN1CCN(C(=O)C2CCCO2)CC1)Nc1ccc(Cl)cc1 (stereo not drawn)	-1.2	0.1	10.2	7.4	·	17.9
Oc1ccc(N=Nc2n[nH]c(-c3ccc(Cl)cc3)n2)cc1	-21.4	10.7	77.7*	21.4	12.3	-135.4
COc1ccc(OC)c(N/C=C/C(=O)c2ccccc2)c1	-17.3	91.0*	73.2*	-88.4*	·	63.0*
N/C(=N\OC(=O)c1ccc(Cl)cc1Cl)c1cccnc1	-17.7	61.3*	-221.9	-17.0	47.1	-259.0
O=C(O)C(CCc1ccccc1)(Cc1ccccc1)C(=O)O	11.2	-8.0	-10.2	4.4	·	10.1
Cc1cccc(OCCN2C(=O)C(=O)c3cc(C)ccc32)c1	53.5*	3.9	-75.6	-14.1	·	-78.7
CCCN(CC(=O)Nc1ccccc1C)C(=O)/C=C/c1ccc(S(=O)(=O)N2CCCCCC2)cc1	12.9	-0.7	21.1	-0.3	·	1.7
CCCNC(=O)C1(C)CCN(C(=O)COc2ccc(C(C)(C)C)cc2)C1 (stereo not drawn)	-16.2	9.1	-47.6	6.0	·	-44.6
COc1ccc([C@@H]2[C@@H]3C(=O)N(C(C)(C)C)C(=O)[C@@H]3[C@]3(Cc4ccccc4)C(=O)N(c4ccc(Br)cc4)C(=O)N23)cc1	71.1*	10.2	10.7	-83.4*	·	-11.5
O=C(CSc1nccn1Cc1ccco1)Nc1ccccc1	-0.7	-0.8	-47.7	-6.6	·	-77.7
